A number with no mark means an inactive call. For some assays here: Entries with a potency or affinity are not part of this list. The source made the active and inactive calls. Unless noted, no rule for the calls is given here.
What was measured:
[1] = antimalarial activity against Dd2 strain (AID 2302;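 active = growth inhibition above 50% at the single 2 µM test dose, taken to imply half-maximal potency below 2 µM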;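 also: 0% = DMSO untreated growth and 100% = chloroquine plus artemisinin killed control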); settings: P. falciparum Dd2 in RBCs, LDH growth readout, 72 h; at 2 µM; active compounds read high
[2] = HepG2 cytotoxicity, primary screen, cytotoxicity control for P. falciparum antimalarial project, cell-based, ATP luminescence (AID 2303;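 active = inhibition above 50%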;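 also: 0% = DMSO wells and 100% = digitonin-killed cells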); settings: HepG2 viability, 24-48 h, at 10 µM, active compounds read high
[3] = target: L-lactate dehydrogenase (Plasmodium falciparum (isolate CDC / Honduras)) (UniProt Q27743); assay: PfLDH activity inhibition – cell lysate, 3D7 strain, counter-screen for P. falciparum growth inhibition project (AID 2304);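 also: 0% = vehicle and 100% = reference inhibitor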; settings: P. falciparum 3D7 crude extract, LDH APAD/NBT absorbance; at 2 µM; active compounds read high
[4] = inhibition of 3D7 malaria parasite growth – strain 3D7 (AID 2306);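 also: 0% = DMSO wells and 100% = chloroquine plus artemisinin control wells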; settings: P. falciparum 3D7 erythrocytic growth, LDH absorbance, 72 h; at 2 µM; active compounds read high
[5] = target: Calcium-dependent protein kinase 1 (Plasmodium falciparum (isolate 3D7)) (UniProt P62344); assay: PfCDPK1 kinase inhibitors, biochemical, TCAMS library (AID 1159585; cut-off not given, nearly all actives have IC50 up to about 0.98 µM;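 also: inhibitors leave more ATP so luminescence rises with inhibition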); settings: recombinant PfCDPK1, Kinase-Glo ATP depletion luminescence
[6] = target: Plasmodium falciparum protein kinase 6 (PK6, PF3D7_1337100) (UniProt Q8IDW1); assay: PfPK6 kinase inhibitors, biochemical, TCAMS library (AID 1159586); settings: recombinant PfPK6, Kinase-Glo ATP depletion luminescence
[7] = target: Protein kinase 7 (PK7), Plasmodium falciparum 3D7 (PF3D7_0213400) (UniProt Q7YTF7); assay: inhibition of Plasmodium PK7 catalytic activity – biochemical, TCAMS antimalarial set, Kinase-Glo luminescence (AID 1159587); settings: recombinant PfPK7, Kinase-Glo ATP depletion luminescence
[8] = target: Calcium-dependent protein kinase 4 (Plasmodium falciparum (isolate 3D7)) (UniProt Q8IBS5); assay: PfCDPK4 kinase inhibitors, biochemical, TCAMS library (AID 1159588; cut-off not given, nearly all actives have IC50 up to about 0.91 µM); settings: recombinant PfCDPK4, Kinase-Glo ATP depletion luminescence
Calcium-dependent protein kinase 4 (Plasmodium falciparum (isolate 3D7)), sequence (Q8IBS5 whole entry, looked up): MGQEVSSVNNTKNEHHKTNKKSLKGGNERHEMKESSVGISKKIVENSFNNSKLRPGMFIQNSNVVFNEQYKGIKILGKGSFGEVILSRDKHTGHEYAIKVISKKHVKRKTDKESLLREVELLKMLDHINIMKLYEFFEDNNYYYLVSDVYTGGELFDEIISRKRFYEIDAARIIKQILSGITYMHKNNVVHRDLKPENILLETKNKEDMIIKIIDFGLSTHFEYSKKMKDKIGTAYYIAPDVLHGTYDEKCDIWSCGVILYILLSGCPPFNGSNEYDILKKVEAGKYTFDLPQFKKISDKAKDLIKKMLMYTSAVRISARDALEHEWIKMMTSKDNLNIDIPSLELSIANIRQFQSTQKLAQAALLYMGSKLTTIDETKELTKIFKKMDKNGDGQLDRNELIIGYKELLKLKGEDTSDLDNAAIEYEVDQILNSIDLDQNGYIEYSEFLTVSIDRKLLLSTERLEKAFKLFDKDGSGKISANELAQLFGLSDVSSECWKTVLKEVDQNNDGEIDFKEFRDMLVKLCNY

Plasmodium falciparum protein kinase 6 (PK6, PF3D7_1337100), sequence (Q8IDW1 1-305): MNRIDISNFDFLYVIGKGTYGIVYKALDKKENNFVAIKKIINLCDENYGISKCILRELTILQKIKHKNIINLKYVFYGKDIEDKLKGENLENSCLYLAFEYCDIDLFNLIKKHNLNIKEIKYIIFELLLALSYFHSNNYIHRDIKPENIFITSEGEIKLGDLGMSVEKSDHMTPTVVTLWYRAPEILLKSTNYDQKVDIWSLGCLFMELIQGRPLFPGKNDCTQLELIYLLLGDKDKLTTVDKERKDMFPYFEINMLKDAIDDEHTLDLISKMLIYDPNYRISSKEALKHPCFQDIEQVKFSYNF
L-lactate dehydrogenase (Plasmodium falciparum (isolate CDC / Honduras)), sequence (Q27743 whole entry, looked up): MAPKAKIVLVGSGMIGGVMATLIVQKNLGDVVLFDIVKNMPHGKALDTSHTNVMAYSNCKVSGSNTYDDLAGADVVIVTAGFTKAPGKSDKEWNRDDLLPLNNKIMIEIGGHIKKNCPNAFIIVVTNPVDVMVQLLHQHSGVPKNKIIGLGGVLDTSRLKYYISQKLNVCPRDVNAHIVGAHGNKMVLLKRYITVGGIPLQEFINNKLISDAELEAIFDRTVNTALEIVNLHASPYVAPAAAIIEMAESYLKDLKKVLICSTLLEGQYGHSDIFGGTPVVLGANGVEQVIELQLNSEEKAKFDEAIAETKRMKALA
Calcium-dependent protein kinase 1 (Plasmodium falciparum (isolate 3D7)), sequence (P62344 whole entry, looked up): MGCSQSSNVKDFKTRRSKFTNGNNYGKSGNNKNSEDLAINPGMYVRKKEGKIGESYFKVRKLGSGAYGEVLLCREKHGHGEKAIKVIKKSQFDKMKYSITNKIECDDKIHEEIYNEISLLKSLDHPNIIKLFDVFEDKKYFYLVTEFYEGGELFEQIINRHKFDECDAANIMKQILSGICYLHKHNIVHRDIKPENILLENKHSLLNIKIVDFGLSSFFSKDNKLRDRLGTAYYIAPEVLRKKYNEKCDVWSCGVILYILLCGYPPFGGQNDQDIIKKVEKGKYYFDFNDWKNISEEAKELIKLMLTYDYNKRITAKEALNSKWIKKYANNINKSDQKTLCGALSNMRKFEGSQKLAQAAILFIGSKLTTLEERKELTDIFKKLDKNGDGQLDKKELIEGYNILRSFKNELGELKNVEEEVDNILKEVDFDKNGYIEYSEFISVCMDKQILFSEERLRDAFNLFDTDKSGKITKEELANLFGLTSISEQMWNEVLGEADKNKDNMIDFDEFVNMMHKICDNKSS
Protein kinase 7 (PK7), Plasmodium falciparum 3D7 (PF3D7_0213400), sequence (Q7YTF7 1-343): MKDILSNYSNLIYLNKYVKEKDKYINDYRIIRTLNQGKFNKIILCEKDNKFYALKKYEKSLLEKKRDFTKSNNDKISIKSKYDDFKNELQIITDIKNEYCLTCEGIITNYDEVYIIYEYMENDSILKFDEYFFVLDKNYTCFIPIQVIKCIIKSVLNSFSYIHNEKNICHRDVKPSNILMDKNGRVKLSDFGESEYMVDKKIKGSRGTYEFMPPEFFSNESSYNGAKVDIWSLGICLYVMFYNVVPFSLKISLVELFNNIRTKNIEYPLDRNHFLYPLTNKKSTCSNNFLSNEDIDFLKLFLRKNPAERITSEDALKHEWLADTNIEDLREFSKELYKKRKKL

Row | SMILES | growth inhibition [1] | inhibition [2] | inhibition [3] | growth inhibition [4] | outcome [5] | outcome [6] | outcome [7] | outcome [8]
1 | C[C@@H](COc1ccccc1)NCC(O)c1ccc([N+](=O)[O-])c(OCc2ccccc2)c1 (stereo not given in full) | 64% (active) | 5% | 7% | 93% (active) | inactive | inactive | inactive | inactive
2 | Cc1noc(C)c1-c1cccc(CNCc2ccc(-c3ccc(-c4nc5c(C)cccc5[nH]4)cc3)cc2)c1 | 95% (active) | 28% | 5% | 102% (active) | inactive | inactive | inactive | inactive
3 | CCN(CC)C(=NCCCCCCN=C(NC(N)=NCc1ccc(Cl)cc1)N(CC)CC)NC(N)=NCc1ccc(Cl)cc1 | 100% (active) | 18% | -3% | 100% (active) | inactive | inactive | inactive | inactive
4 | CC(C)N(Cc1ccccc1)C(=O)CN1C(=O)COc2ccc(S(=O)(=O)N3CCCCCC3)cc21 | 99% (active) | -11% | -3% | 99% (active) | inactive | inactive | inactive | inactive
5 | Fc1cccc(COc2ccc(Nc3ncnc4sc(C#CC5CCCCN5)cc34)cc2Cl)c1 (stereo not given) | 100% (active) | 30% | 3% | 101% (active) | inactive | inactive | inactive | inactive
6 | Nc1ncc(-c2cccc(OCc3ccccc3)c2)cc1-c1nnc2ccc(Cl)nn12 | 7% | -7% | -5% | 94% (active) | inactive | inactive | inactive | inactive
7 | COc1ccc(Nc2ncc3c(-c4cccc(NC(=O)Cc5cccnc5)c4)c[nH]c3n2)cc1OC | 85% (active) | 27% | 1% | 98% (active) | inactive | inactive | inactive | inactive
8 | CCCCCN1CCCC(CNS(=O)(=O)c2ccc(C(=O)Nc3ccc(C(F)(F)F)cc3)cc2)C1 (stereo not given) | -9% | 51% (active) | -2% | 94% (active) | inactive | inactive | inactive | inactive
9 | COc1ccc(-c2ccc(CNC(=O)c3cccc(C#N)c3)c(F)c2)cc1CN1CCCN(C)CC1 | 30% | 8% | -4% | 99% (active) | inactive | inactive | inactive | inactive
10 | Cc1cc(Nc2ccc(C(C)(C)C)cc2)c2[nH]ncc2n1 | 63% (active) | 31% | 0% | 83% (active) | inactive | inactive | inactive | inactive
11 | Cc1[nH]c(C)c(-c2ccc(-c3ccc(Cl)cc3)cc2)c(=O)c1Cl | 96% (active) | -9% | -6% | 96% (active) | inactive | inactive | inactive | inactive
12 | CC(C)(C)SCC(O)Cn1c2ccc(Br)cc2c2cc(Br)ccc21 (stereo not given) | 79% (active) | 4% | 1% | 87% (active) | inactive | inactive | inactive | inactive
13 | c1ccc2c(C3CCN(CCCCOc4ccc5c(c4)CCN(CC4CC4)CC5)CC3)c[nH]c2c1 | 97% (active) | 74% (active) | -8% | 99% (active) | inactive | inactive | inactive | inactive
14 | CC1CCCN(C(=O)c2cc(-c3ccccn3)nc3c(Cl)cccc23)C1 (stereo not given) | 9% | 2% | -5% | 86% (active) | inactive | inactive | inactive | inactive
15 | COc1ccc(S(=O)(=O)Nc2ccc(C(=O)NCc3ccc(C(F)(F)F)cc3)cc2)cc1N1CCN(CC2CC2)CC1 | 1% | 34% | 2% | 95% (active) | inactive | inactive | inactive | inactive
16 | CCOc1ccc(-c2nonc2NC(=O)CC(C)C)cc1OCC | 37% | -1% | 6% | 92% (active) | inactive | inactive | inactive | inactive
17 | CC(C)CC(NC(=O)c1ccc(F)cc1)C(=O)N[C@H](/C=N/N1CCNC1=O)CC(C)C (stereo not given in full) | 84% (active) | -5% | -4% | 89% (active) | inactive | inactive | inactive | inactive
18 | O=C(NC1CC1)c1cnc(N2CCC(COc3cccc(F)c3)CC2)c(Cl)c1 | 87% (active) | 1% | 5% | 89% (active) | inactive | inactive | inactive | inactive
19 | CC(=O)Nc1nc(C(=O)Nc2cccc(-c3ccc(-c4nc5ccc(F)cc5[nH]4)cc3)c2)cs1 | 32% | 54% (active) | -4% | 101% (active) | inactive | inactive | inactive | inactive
20 | O=C(Nc1ccc(C(=O)N2CCN(CCN3CCN(c4cccc(C(F)(F)F)c4)CC3)CC2)cc1)c1ccc(C(F)(F)F)cc1 | 28% | 39% | 0% | 95% (active) | inactive | inactive | inactive | inactive

Row | SMILES | growth inhibition [1] | inhibition [2] | inhibition [3] | growth inhibition [4] | outcome [5] | outcome [6] | outcome [7] | outcome [8]
21 | COc1ccc2nccc([C@@H](O)CN3CCC(NCc4nc5c(OCc6ccccc6)cccc5[nH]4)CC3)c2c1 | 34% | 6% | 3% | 101% (active) | inactive | inactive | inactive | inactive
22 | Cn1nc(-c2ccc(NC(=O)Nc3cc(C(F)(F)F)ccc3F)cc2)c2cnc(NCCCCN3CCCC3)nc21 | 74% (active) | 88% (active) | -3% | 98% (active) | inactive | inactive | inactive | inactive
23 | c1ccc(Oc2ccc(Nc3ccnc4ccc(-c5ccccn5)cc34)cc2)cc1 | 10% | 4% | -5% | 80% (active) | inactive | inactive | inactive | inactive
24 | Cc1cccc(C)c1CNc1nc(N2CCOCC2)cc2c(C)c(C)[nH]c12 | 64% (active) | 51% (active) | -4% | 92% (active) | inactive | inactive | inactive | inactive
25 | COc1cc2c(cc1OC)C(C(=O)Nc1ccc(C(F)(F)F)cc1)C(c1cccs1)N(C)C2=O (stereo not given) | 86% (active) | 31% | 2% | 99% (active) | inactive | inactive | inactive | inactive
26 | Cc1ccc(NC(=O)Nc2ccc(Cn3ncc(N4CCCNCC4)c(Cl)c3=O)cc2)cc1 | 13% | 35% | -1% | 84% (active) | inactive | inactive | inactive | inactive
27 | O=C(Nc1cccc(CN2CCCN(CC3CC3)CC2)c1)c1ccc(Cl)c(Cl)c1 | 5% | 13% | 4% | 92% (active) | inactive | inactive | inactive | inactive
28 | Cc1noc(C)c1-c1cccc(CNCc2cccc(-c3ccc(-c4nc5ccccc5[nH]4)cc3)c2)c1 | 76% (active) | 27% | -2% | 100% (active) | inactive | inactive | inactive | inactive
29 | Cc1cc(C(F)(F)F)n2nc(C(=O)N(Cc3cncn3Cc3cccc(F)c3)CC3CC3)cc2n1 | 92% (active) | -2% | 3% | 101% (active) | inactive | inactive | inactive | inactive
30 | O=C(/C=C/c1ccc(-c2nc3ccc(Cl)cc3[nH]2)cc1)NC1CCN(Cc2ccccc2)CC1 | 92% (active) | 3% | 0% | 100% (active) | inactive | inactive | inactive | inactive
31 | O=C1c2ccccc2C(=O)N1CCOc1c(Br)cc(Br)cc1CNCCCNc1cc(=O)c2ccccc2[nH]1 | 12% | 10% | -6% | 92% (active) | inactive | inactive | inactive | inactive
32 | CCOC(=O)c1cnc2c(OC)cc(OC)c(Cl)c2c1Nc1cccc(C)c1 | 20% | 0% | -2% | 95% (active) | inactive | inactive | inactive | inactive
33 | Oc1ccccc1CCNCC1CCc2ccccc2C1 (stereo not given) | 98% (active) | 37% | 0% | 98% (active) | inactive | inactive | inactive | inactive
34 | c1ccc(CNCc2ccc(-c3ccc(-c4nc5ccccc5[nH]4)cc3)cc2)cc1 | 93% (active) | 32% | 1% | 101% (active) | inactive | inactive | inactive | inactive
35 | CS(=O)(=O)N1CC2(CCN(CCC(NC(=O)/C=C/c3ccccc3)c3ccc(Cl)c(Cl)c3)CC2)c2ccccc21 (stereo not given) | 55% (active) | 18% | 2% | 97% (active) | inactive | inactive | inactive | inactive
36 | Cc1ccc(NC(=O)c2ccc3ncccc3c2)cc1OC1CCN(C(C)C)C1 (stereo not given) | 37% | 12% | 1% | 95% (active) | inactive | inactive | inactive | inactive
37 | O=C(Cc1ccccc1)NC(c1ccco1)c1cc(Cl)c2cccnc2c1O (stereo not given) | 93% (active) | 44% | -1% | 89% (active) | inactive | inactive | inactive | inactive
38 | O=C(OCc1ccccn1)c1nc2ccccc2[nH]1 | 97% (active) | 63% (active) | -2% | 92% (active) | inactive | inactive | inactive | inactive
39 | COc1ccc2nccc(NC(=O)N3CCC(NCc4cc5c(F)ccc(F)c5[nH]4)CC3)c2n1 | 40% | 6% | -2% | 99% (active) | inactive | inactive | inactive | inactive
40 | Cc1sc2nc(CSc3ccccc3)nc(N3CCN(CC(=O)NC4CC4)CC3)c2c1C | 95% (active) | 2% | 1% | 96% (active) | inactive | inactive | inactive | inactive
